How the values were obtained:
Test in all cases: PBM binding z-score (relative to random genomic background probes); higher = stronger binding; sequences stand for … in GC…GCGATTGACAGCGTAGAATGAAGG
[1] = tested on: FXR:RXRa (NR concentration 270 nM, RXRa partner concentration 90 nM)
Summary of the method: (§1)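 Ligand-free nuclear receptor dimers were applied to custom Agilent 4×180K protein-binding microarrays whose double-stranded probes carried direct-repeat seeds, single-nucleotide variants, half-site ablations and random human genomic background sequences in 34-nt variable regions. Incubation lasted 1 h. Binding z-scores were computed against the random background probes from regression-normalized fluorescence.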

[2] = tested on: LXRa:RXRa (NR concentration 270 nM, RXRa partner concentration 90 nM)
Summary of the method: as §1

[3] = tested on: LXRa homodimer (NR concentration 270 nM)
Summary of the method: as §1

[4] = tested on: LXRb:RXRa (NR concentration 270 nM, RXRa partner concentration 90 nM)
Summary of the method: as §1

[5] = tested on: LXRb homodimer (NR concentration 270 nM)
Summary of the method: as §1

[6] = tested on: PPARa:RXRa (NR concentration 270 nM, RXRa partner concentration 90 nM)
Summary of the method: as §1

[7] = tested on: PPARg:RXRa (NR concentration 180 nM, RXRa partner concentration 90 nM)
Summary of the method: as §1

[8] = tested on: PPARg:RXRa 270nM:90nM, anti-RXR (NR concentration 270 nM, RXRa partner concentration 90 nM)
Summary of the method: as §1

[9] = tested on: PPARg:RXRa 30nM:10nM, anti-RXR (NR concentration 30 nM, RXRa partner concentration 10 nM)
Summary of the method: as §1

[10] = tested on: PPARg:RXRa 90nM:30nM, anti-RXR (NR concentration 90 nM, RXRa partner concentration 30 nM)
Summary of the method: as §1

[11] = tested on: PPARg:RXRa DBDmut IVT, anti-RXR (DBD mutation: RXRa K156A/R161A, NR concentration 270 nM, RXRa partner concentration 90 nM)
Summary of the method: as §1

[12] = tested on: PPARg:RXRa IVT, anti-PPARg (NR concentration 270 nM, RXRa partner concentration 90 nM)
Summary of the method: as §1

[13] = tested on: PPARg DBDmut:RXRa IVT, anti-PPARg (DBD mutation: PPARg1 K132A/R137A, NR concentration 270 nM, RXRa partner concentration 90 nM)
Summary of the method: as §1

[14] = tested on: PPARg DBDmut IVT, anti-PPARg (DBD mutation: PPARg1 K132A/R137A, NR concentration 270 nM)
Summary of the method: as §1

[15] = tested on: PPARg homodimer (NR concentration 180 nM)
Summary of the method: as §1

[16] = tested on: PXR:RXRa (NR concentration 270 nM, RXRa partner concentration 90 nM)
Summary of the method: as §1

[17] = tested on: PXR homodimer (NR concentration 270 nM)
Summary of the method: as §1

[18] = tested on: RARa:RXR (NR concentration 270 nM, RXRa partner concentration 90 nM)
Summary of the method: as §1

[19] = tested on: RARa homodimer (NR concentration 270 nM)
Summary of the method: as §1

[20] = tested on: RARb:RXRa (NR concentration 270 nM, RXRa partner concentration 90 nM)
Summary of the method: as §1

Sequence | PBM binding z-score [1] | PBM binding z-score [2] | PBM binding z-score [3] | PBM binding z-score [4] | PBM binding z-score [5] | PBM binding z-score [6] | PBM binding z-score [7] | PBM binding z-score [8] | PBM binding z-score [9] | PBM binding z-score [10] | PBM binding z-score [11] | PBM binding z-score [12] | PBM binding z-score [13] | PBM binding z-score [14] | PBM binding z-score [15] | PBM binding z-score [16] | PBM binding z-score [17] | PBM binding z-score [18] | PBM binding z-score [19] | PBM binding z-score [20]
TCGATTAGGTTACCAATGGGGCATTCAGCTTTCT | 0.297 | 1.49 | -0.396 | 1.29 | -0.254 | 1.21 | -0.163 | 1.5 | 2.68 | 2.26 | 2.52 | 1.4 | 0.217 | 0.237 | 0.366 | 0.467 | -0.59 | 0.557 | -0.505 | 1.44
ATACCAAGCTGATCGTGAGGTCGTTGATACTAAC | 0.705 | 0.688 | 0.391 | 0.818 | -0.351 | 0.693 | 0.178 | -0.0256 | -0.198 | -0.0126 | -0.185 | 0.0581 | 0.404 | 0.536 | 0.45 | 1.49 | 1.06 | 1.26 | 0.317 | 0.454
GGAACGAGGGCAAAGTTGATAGTATCTGTCGACG | 1.26 | 0.763 | -0.348 | 0.972 | -0.379 | 4.02 | 6.9 | 7.32 | 6.78 | 7.32 | 3.79 | 4.43 | 0.556 | -0.544 | 0.557 | 1.12 | 0.156 | 1.66 | -0.123 | 2.22
GATACAGGGTCAAGGCCAGAGAACGCGTATTGAT | 6.78 | 4.32 | 0.0774 | 3.59 | -0.239 | 5.57 | 5.91 | 5.64 | 2.25 | 4.54 | 2.63 | 3.9 | 1.58 | -0.524 | 2.6 | 3.71 | 0.476 | 4.41 | 1.07 | 4.49
ATATGTAGGTTAGCTGGTGTCATTCAGACTAGGC | 0.789 | 1.83 | -0.106 | 0.765 | 0.392 | 2.74 | 3.47 | 2.8 | 0.962 | 2.2 | 6.77 | 6.16 | 2.14 | 1.6 | 1.06 | 1.65 | 0.392 | 1.44 | 0.23 | 0.987
CCGAGTAGGTTATGGGGGATTCAGGCAACGGTGA | 1.01 | 1.49 | 0.84 | 3.36 | 6.87 | 2.55 | 2.34 | 4.36 | 1.98 | 3.77 | 4.03 | 3.95 | 3.42 | 4.43 | 2.01 | 1.17 | 1.05 | 1.26 | 1.69 | 1.33
CCTCGGAGGACAGAAGGTCGGAGCTGTCCGCTTT | -0.221 | -0.259 | -0.611 | -0.529 | -0.931 | -0.47 | -0.973 | -0.664 | -1.51 | -1.26 | -0.473 | -0.963 | -1.7 | -2.08 | 0.00885 | -0.282 | -0.764 | -0.413 | -0.449 | 1.12
ACTCCGAGGACAAAGGTCAGAGCTACGCCAGTGA | 4.86 | 4.4 | 1.86 | 3.99 | 0.764 | 4.91 | 8.48 | 7.6 | 6.18 | 8.09 | 1.44 | 4.05 | 0.71 | -0.0719 | 6.93 | 4.53 | 0.63 | 5.82 | 2.61 | 4.58
AGACTGAGGTTACCAAAGATCAGGGAAACGCTTG | 1.67 | 5.98 | -0.277 | 3 | -0.462 | 2.79 | 1.29 | 1.54 | 0.351 | 1.05 | 0.451 | 1.01 | -0.133 | -0.273 | 0.133 | 1.42 | -0.0396 | 1.82 | -0.111 | 2.08
TCGAGAAGGTTACCAATGGGGCATTCAGCTTTCT | 0.688 | 2.9 | -0.534 | 1.76 | -0.525 | 2.11 | 0.146 | 1.49 | 2 | 1.69 | 1.39 | 0.663 | -1.15 | -0.173 | 0.132 | 0.773 | -1 | 1.49 | -0.803 | 2.26
AATACAGGGTCATCCTAGGCCAGAGTACGCACAG | 7.59 | 6.64 | 3.26 | 5.25 | 1.72 | 6.4 | 6.74 | 5.93 | 2.82 | 4.48 | 2.5 | 4.16 | 1.89 | 1.39 | 2.39 | 5 | 0.711 | 4.8 | 1.41 | 4.46
CAGACTAGGTCACCGGAAGGTCAAAGTCCGCATG | 5.95 | 5.63 | 4.26 | 5.14 | 0.786 | 5.42 | 7.82 | 7.03 | 3.63 | 6.35 | 7.28 | 7.61 | 0.753 | 0.84 | 6.86 | 5.81 | 1.7 | 6.81 | 2.04 | 5.34
GATACAGGGGCAGCTAGAGGCCAGAGTATGGAAA | 0.0694 | 0.017 | -0.177 | 0.453 | -0.405 | 0.26 | 0.483 | 0.296 | -0.0735 | -0.078 | 0.509 | 0.442 | -0.18 | -0.917 | -0.0981 | -0.0351 | -0.216 | -0.106 | -0.394 | 1.57
CCGACTGGGGCAGGAAGGTTACCATACCATCCGG | -0.0935 | -0.228 | -0.392 | -0.202 | -0.995 | 0.76 | 0.782 | 0.189 | -0.465 | -0.0165 | 1.39 | 2.05 | -0.739 | -1.79 | 0.462 | -0.00877 | -0.202 | 0.286 | -0.388 | 0.913

From the supplement of paper PMC6555819
